# The list is not random: actives were taken first. Their share in the collection is about 1.3%.
# PREPL inhibitor = inhibits the human prolyl oligopeptidase-like enzyme. inhibition, % at 5.96 µM. Q4J6C6. AID 2751. recombinant PREPL, fluorescence polarization activity-based probe. actives 0.68% (n = 320,000); in the data active = inhibition above about 43%;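 note: 0% = enzyme with DMSO and 100% = wells lacking enzyme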
# beta cell repl = induces beta-cell replication in MIN6 cells. actives 0.29% (n = 330,000). proliferation, % at 10 µM. AID 2380. MIN6 cells proliferation, ATPlite luminescence, 48 h; cells starved in 0.2% serum; 100% = growth in 10% serum;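 active = compounds whose signal lies at least 3.5 SD above the mean of all wells on their plate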;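 note: 0% = DMSO-treated cells in low-serum medium and 100% = 10% serum control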
# FID counter = displaces DNA intercalator in HCV helicase counter-screen | DNA fluorescent intercalator displacement, fluorescence | inhibition, % at 7.9 µM | actives 0.17% (n = 290,000) | AID 1845; in the data active = inhibition above about 37%;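 note: 0% = vehicle and 100% = reference compound; higher means more ethidium bromide displaced from hairpin DNA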
# RAD52 anneal inh = RAD52 (human) annealing inhibition; P43351; recombinant RAD52 DNA annealing, FRET fluorescence; inhibition, % at 18.7 µM; actives 0.46% (n = 360,000); AID 651710;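 active = every replicate showing at least 50% inhibition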
# UBC13 polyUb = human UBC13 polyubiquitination inhibition; P61088; UBC13 polyubiquitin chain formation, TR-FRET; inhibition, % at 20 µM; actives 0.47% (n = 330,000); AID 485273; in the data active = inhibition above about 45%, passing the limit was not always enough
# RAD54 inh = inhibitors of human RAD54 branch migration. Q92698. RAD54 Holliday junction branch migration, FAM/BHQ fluorescence. inhibition, % at 10.4 µM. actives 0.14% (n = 360,000). AID 602329;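 active = mean normalized replicate activity at least 40 and at least half of replicates scoring 40 or more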;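 note: 0% = median of neutral control wells and 100% = median of positive control wells; inhibitors cause a drop in the FAM fluorescence signal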
# Target sequence (Q92698 whole entry, looked up): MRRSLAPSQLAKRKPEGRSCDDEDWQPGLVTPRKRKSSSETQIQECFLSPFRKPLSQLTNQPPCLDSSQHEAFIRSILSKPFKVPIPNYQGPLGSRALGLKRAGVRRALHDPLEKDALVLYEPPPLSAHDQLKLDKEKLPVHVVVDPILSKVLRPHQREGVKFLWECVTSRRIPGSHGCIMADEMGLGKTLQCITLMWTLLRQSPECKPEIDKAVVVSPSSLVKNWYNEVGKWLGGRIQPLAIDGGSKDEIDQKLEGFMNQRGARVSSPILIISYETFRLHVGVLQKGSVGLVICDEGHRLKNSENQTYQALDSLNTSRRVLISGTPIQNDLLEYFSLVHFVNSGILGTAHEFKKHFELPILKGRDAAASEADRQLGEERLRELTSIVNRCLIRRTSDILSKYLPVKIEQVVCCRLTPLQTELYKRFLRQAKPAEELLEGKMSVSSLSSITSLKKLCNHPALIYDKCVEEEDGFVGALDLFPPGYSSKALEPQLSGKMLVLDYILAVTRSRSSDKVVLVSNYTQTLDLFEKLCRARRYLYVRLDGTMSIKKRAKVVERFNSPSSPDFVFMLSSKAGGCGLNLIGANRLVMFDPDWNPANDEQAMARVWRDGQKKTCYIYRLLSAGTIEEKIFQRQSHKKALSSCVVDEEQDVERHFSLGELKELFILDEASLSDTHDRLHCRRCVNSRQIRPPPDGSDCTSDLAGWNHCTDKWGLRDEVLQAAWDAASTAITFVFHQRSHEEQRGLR
# * = called active by the depositor; / = no result given; ! = not confirmed by another sample.
SMILES,PREPL inhibitor,beta cell repl,FID counter,RAD52 anneal inh,UBC13 polyUb,RAD54 inh
CC(C)(C)OC(=O)N1CCC(NC(=O)c2nc[nH]c2C(=O)NC2CCN(C(=O)OC(C)(C)C)CC2)CC1,0,2,/,-9,8,0
Cc1ccc(NC(=O)CN(C)CC(=O)Nc2ccc(N3CCOCC3)cc2)c(C)c1,54*,0,-19,/,3,-5
CC(C)=CCC[C@](C)(O[C@@H]1O[C@H](CO[C@@H]2O[C@H](CO)[C@@H](O)[C@H](O)[C@H]2O)[C@@H](O)[C@H](O)[C@H]1O)C1CC[C@]2(C)C1C(=O)CC1[C@@]3(C)CC[C@H](O[C@H]4O[C@@H](CO)[C@H](O)[C@@H](O)[C@@H]4O)C(C)(C)C3CC[C@]12C (stereo not given in full),0,6,/,-12,5,8
COc1ccc(C(=O)NC(=S)Nc2ccc([N+](=O)[O-])cc2C)cc1OC,7,0,-1,-4,4,-1
Cc1cccc(-c2ccc(C3[C@@H]4CN(Cc5cccnc5)C[C@H]3N4)cc2)c1 (stereo not given in full),/,/,/,24,/,/
C[C@@H]1CN([C@H](C)CO)C(=O)c2cc(NC(=O)Cn3cnnn3)ccc2O[C@H]1CN(C)C(=O)Nc1ccc(F)cc1,/,/,/,-2,/,-18
CN(C)C(=O)c1ccc(-c2ccc(C3[C@@H]4CN(C(=O)C5CCCC5)C[C@H]3N4)cc2)cc1 (stereo not given in full),/,/,/,-12,/,/
CC(C)CNc1nc(N)c([N+](=O)[O-])c(NC2CCCCC2)n1,-14,0,-2,-7,4,-8
NC(=S)N=Nc1c(O)[nH]c2ccc(F)cc12,14,0,6,-15,50*,/
COc1cc(/C=N/NC(=O)COc2ccccc2[N+](=O)[O-])ccc1OC(=O)c1ccco1,101*,0,-22,2,4,/
CC(=O)Nc1ccccc1NC(=O)c1cccc2ccccc12,-6,0,0,/,6,/
CN(CCNC(=O)c1cc2c(=O)n(C)c3ccccc3c2n1C)Cc1ccccc1,-26,-5,13,15,32,52*
Cc1cc(C)nc(N/N=C/c2cccc(Cl)c2)n1,-5,0,-5,-8,18,/
Cc1cc2cc(CNC(=O)c3cc4ccccc4o3)ccc2n1C,65*,0,-38,/,3,/
CCN1C(=O)c2cccc3c(NC(=O)C(C)(C)C)ccc1c23,2,0,-8,/,-5,-4
O=C(Cc1ccccn1)N[C@H]1CC[C@H](CC(=O)N2CCCCC2)O[C@@H]1CO,/,/,/,-6,/,-5
CCCc1cn(CC[C@H]2CC[C@@H](NS(=O)(=O)c3ccc(-c4ccccc4)cc3)[C@@H](CO)O2)nn1,/,/,/,-1,/,8
COc1ccc(N2CCc3c(C)nc4c(OC)cc(OC)cc4c32)c(OC)c1,48*,-6,5,/,0,44
COc1ccc(CN(C)C[C@@H]2Oc3ccc(NS(=O)(=O)c4c(C)noc4C)cc3CC(=O)N([C@H](C)CO)C[C@H]2C)cc1,/,/,/,9,/,/
CCC(=O)Nc1ccc(N2CCN(C(=O)c3ccco3)CC2)c(Cl)c1,/,0,-16,2,7,0
Cc1cccc(OCC(O)Cn2c(=N)n(CCN3CCCCC3)c3ccccc32)c1 (stereo not given),36,-6,39*,/,16,5
C[C@@H]1CN([C@@H](C)CO)C(=O)c2cccc(NC(=O)C3CC3)c2O[C@H]1CN(C)CC1CCCCC1,/,/,/,-7,/,0
COc1cccc(-c2ccc(C3[C@@H]4CN(Cc5cccc(F)c5)C[C@H]3N4)cc2)c1 (stereo not given in full),/,/,/,53*,/,/
Nc1ccc(O)c2c1C(=O)c1ccccc1C2=O,51*,0,-5,-16,-220,12
COc1ccccc1-c1ccc(C2[C@H]3CNC[C@@H]2N3Cc2cc(-c3ccccc3)on2)cc1 (stereo not given in full),/,/,/,54*,/,/
SMILES,PREPL inhibitor,beta cell repl,FID counter,RAD52 anneal inh,UBC13 polyUb,RAD54 inh
CCCN1C[C@@H](C)[C@@H](OC)CN(C)C(=O)c2ccc(NC(=O)Nc3cccc(OC)c3)cc2OC[C@@H]1C,/,/,/,68*,/,-8
Cc1noc(C)c1S(=O)(=O)Nc1ccc2c(c1)C(=O)N([C@@H](C)CO)C[C@@H](C)[C@H](CN(C)S(=O)(=O)c1ccc(F)cc1)OCCCC[C@@H](C)O2,/,/,/,-39,/,-10
O=C(C[C@H]1CC[C@@H]2[C@H](COC[C@H](O)CN2Cc2nccs2)O1)NCc1ccc(F)cc1,/,/,/,-6,/,-4
CC(=O)N(C)C[C@@H]1Oc2ncc(C#C[C@@H](C)O)cc2C(=O)N([C@H](C)CO)C[C@H]1C,/,/,/,3,/,10
O=C(CSc1nc2ccccc2o1)Nc1ccc(N2CCOCC2)cc1,44*,-3,-8,/,-6,1
CN(C)CC(=O)N1CCCCN2[C@@H](CO)[C@@H](c3ccc(/C=C/c4ccccc4)cc3)[C@@H]2C1,/,/,/,71*,/,20
C[C@@H]1CN([C@@H](C)CO)C(=O)c2cc(C#CCN(C)C)cnc2O[C@@H]1CN(C)C(=O)c1cccnc1,/,/,/,-8,/,1
O=c1oc2ccccc2nc1/C=C(O)/C=C\c1ccccc1,17,-4,-9,/,-22,/
CCC(=O)N1CCN(c2ccc(NC(=O)COc3ccccc3Cl)cc2)CC1,43,-3,-25,-6,-2,10
NC(N)=NN=C1c2ccccc2-c2ccccc21,-1,3,11,43,3,82*
Cc1ccc(S(=O)(=O)N2C[C@@H](O)COC[C@H]3O[C@@H](CC(=O)NCC4CCCCC4)CC[C@@H]32)cc1,/,/,/,53*,/,-11
COc1ccccc1-c1ccc([C@H]2[C@@H](CO)N[C@@H]2CNC(=O)C2CCCC2)cc1,/,/,/,-30,/,/
CC1CCCCN1CC(O)COCCC12CC3CC(CC(C3)C1)C2 (stereo not given),-2,-6,44*,1,3,3
COc1ccccc1-c1ccc2n(c1=O)C[C@H]1[C@H](CO)[C@@H](C(=O)N[C@H](C)c3ccccc3)[C@@H]2N1C,/,/,/,-11,/,-1
CCC(C)NCCOc1ccc(C(C)(C)c2ccccc2)cc1 (stereo not given),-73,-5,39*,17,5,12
Cc1ccc(S(=O)(=O)N2[C@@H]3CNC[C@H]2C3c2ccc(/C=C/c3ccccc3)cc2)cc1 (stereo not given in full),/,/,/,53*!,/,/
COc1cccc(CN2C[C@@H]3N[C@H](C2)C3c2ccc(-c3ccccc3F)cc2)c1 (stereo not given in full),/,/,/,64*!,/,/
COc1ccc(C#Cc2ccc3c(c2)[C@@H]2[C@@H](CCN2S(=O)(=O)c2cccc(OC)c2)[C@@H](CO)N3C)cc1,/,/,/,67*,/,5
COc1ccc(N(CC(=O)Nc2cccc(C)c2)S(=O)(=O)c2c(C)n[nH]c2C)cc1,2,-4,-16,/,-24,10
Cc1ccc2sc(N(CCCN(C)C)C(=O)c3ccc(Br)s3)nc2c1C,-70,-7,46*,29,32,/
